MCL1-BIM inh = inhibitors of human MCL1 binding to BIM-BH3 peptide. AID 2057. GST-MCL1 / FITC-Bim-BH3 fluorescence polarization. 320,000 tested, 0.68% active. inhibition, % at 10.9 µM;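 active = inhibition above the mean inhibition of all tested compounds plus 3 SD, set per campaign, cut at about 40% in these data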;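 note: 0% = DMSO wells and 100% = unlabeled Bim-BH3 peptide control; higher means more loss of mP so more displacement of Bim peptide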
Target sequence (Q07820 whole entry, looked up): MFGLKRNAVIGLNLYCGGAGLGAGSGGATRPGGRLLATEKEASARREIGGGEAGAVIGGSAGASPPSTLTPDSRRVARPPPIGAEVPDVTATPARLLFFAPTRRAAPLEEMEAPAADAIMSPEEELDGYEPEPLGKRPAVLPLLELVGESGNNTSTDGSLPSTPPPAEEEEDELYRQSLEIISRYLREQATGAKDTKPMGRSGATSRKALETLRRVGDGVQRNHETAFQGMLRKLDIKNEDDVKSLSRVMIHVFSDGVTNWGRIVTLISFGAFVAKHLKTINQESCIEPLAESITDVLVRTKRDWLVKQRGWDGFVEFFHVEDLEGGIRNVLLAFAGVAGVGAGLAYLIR
Mcl1-Bid inh = Mcl-1/Bid interaction inhibition. TR-FRET Mcl-1/Bid-Dy647 peptide binding, 1536-well. Q07820. inhibition, % at 21.7 µM. AID 1021. 220,000 tested, 0.97% active;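 active = compounds that cut the binding signal by more than half at the single screening dose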;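 note: His-tagged Mcl-1 with europium anti-His antibody binding Bid BH3 peptide; 0% = Mcl-1 plus peptide wells and 100% = peptide-only wells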
Mcl-1 Bim block = inhibitors of Bim-Mcl-1 interaction, human. Q07820. Bead-based flow cytometry, Bim peptide-Mcl-1 binding. inhibition, % at 10 µM. 190,000 tested, 0.1% active. AID 1009; in the data active = inhibition above about 40%;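 note: 0% = no compound tracer wells and 100% = peptide blocker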
Mcl1-Noxa inh = disrupts binding of human Mcl-1 to Noxa peptide; inhibition, % at 21.7 µM; TR-FRET Mcl-1/Noxa peptide binding, 2 h; 220,000 tested, 1.5% active;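 active = compounds that cut the protein-peptide binding signal by more than 50% relative to plate controls in a single-dose test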;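 note: His-tagged Mcl-1 with rhodamine Noxa BH3 peptide and terbium anti-His antibody; 0% = Mcl-1 plus Noxa peptide wells and 100% = peptide-only wells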
Bcl-xL conf = counter-screen for MCL1 inhibitors: confirmation of human Bcl-xL inhibitors | shares compounds with MCL1-BIM inh | GST-Bcl-xL / FITC-Bim BH3 peptide FP binding | inhibition, % at 10.9 µM | 1,700 tested, 54% active;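 active = inhibition above a cutoff equal to the mean inhibition of all tested compounds plus 3 SD, cut at about 30% in these data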;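 note: 0% = DMSO wells and 100% = unlabeled Bim BH3 control peptide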
Target sequence (Q07817 whole entry, looked up): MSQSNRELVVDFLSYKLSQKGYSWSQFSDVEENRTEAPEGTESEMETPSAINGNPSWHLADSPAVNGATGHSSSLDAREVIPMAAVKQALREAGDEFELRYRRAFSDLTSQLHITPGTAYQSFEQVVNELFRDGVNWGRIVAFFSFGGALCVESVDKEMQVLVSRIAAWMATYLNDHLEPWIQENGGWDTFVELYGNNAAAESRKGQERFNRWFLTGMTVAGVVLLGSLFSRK
MCL1 BIM confirm = confirmation of human MCL1 and BIM-BH3 interaction inhibitors. shares compounds with MCL1-BIM inh. inhibition, % at 10.9 µM. GST-MCL1 / FITC-Bim-BH3 fluorescence polarization. 1,700 tested, 61% active;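 active = inhibition above the average of all tested compounds plus 3 SD, cut at about 40% in these data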;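 note: 0% = DMSO wells and 100% = unlabeled Bim-BH3 control peptide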
* = called active by the depositor; nt = no result shown; + = active, no number. The list is not random: actives were taken first. Their share in the collection is about 2%.

SMILES	MCL1-BIM inh	Mcl1-Bid inh	Mcl-1 Bim block	Mcl1-Noxa inh	Bcl-xL conf	MCL1 BIM confirm
O=C(O)CCc1ccc(-c2ccccc2)n1Cc1ccco1	1.0	-75.2	-4.0	16.7	nt	nt
CSc1nc(SCC(N)=O)c2c3c(sc2n1)CN(C)CC3	20.5	-11.2	0.0	33.4	nt	nt
CC1(c2ccc3c(c2)OCCO3)NC(=O)N(CC(=O)Nc2ccccc2SCC#N)C1=O (stereo unspecified)	-31.0	nt	nt	nt	nt	nt
Cc1ccc(-c2cc(C(=O)O)c3cc(Br)ccc3n2)o1	74.6*	17.7	1.0	92.5*	28.4	43.6*
CN(Cc1ccc(F)cc1)S(=O)(=O)c1nnc(NC(=O)c2ccccc2)s1	1.8	nt	nt	nt	nt	nt
Cc1ccc(OCC2Cn3c(nc4c3c(=O)[nH]c(=O)n4C)O2)cc1C (stereo unspecified)	6.2	nt	nt	nt	nt	nt
COC(=O)C1=C(O)/C(=C\c2ccc(CNC(=O)C(=O)Nc3ccc(C)cc3)o2)N=C1C	19.3	17.6	1.0	45.6	nt	nt
Cc1ccc(OCCOCCn2ccnc2)c(Br)c1	43.6*	21.9	-8.0	9.2	-8.3	-21.5
CCOC(=O)c1c(-c2ccccc2)c(C(C)=O)c(=O)n(C)c1C	2.9	-18.7	0.0	9.7	nt	nt
Clc1ccc2nc3c4ccccc4cnn3c2c1	4.7	0.6	3.0	6.0	nt	nt
CCOC(=O)c1c2c3c(cccc3n(C)c1=O)C(=O)c1ccccc1-2	53.8*	nt	nt	nt	75.7*	89.8*
Cn1c2ccccc2c2cc(/C=N/NC(=O)c3cc(O)ccc3O)ccc21	57.0*	nt	nt	nt	62.2*	93.5*
CCc1ccc(C(=O)C(C)OC(=O)c2nc3nc(C)cc(C)n3n2)cc1 (stereo unspecified)	-14.1	nt	nt	nt	nt	nt
O=C(COC(=O)C12CC3CC(CC(C3)C1)C2)Nc1nccs1	-1.2	4.0	0.0	3.0	nt	nt
O=C(N/N=C/c1ccncc1)c1cc([N+](=O)[O-])cc([N+](=O)[O-])c1O	43.1*	9.1	-2.0	84.4*	12.3	48.9*
CC1(NC(=O)CCc2nc3sc4c(c3c(=O)[nH]2)CCCC4)CCS(=O)(=O)C1 (stereo unspecified)	41.6*	nt	nt	nt	9.5	44.3*
CCCc1cc(=O)oc2cc(OC(C)C(=O)NC3CC(C)(C)NC(C)(C)C3)ccc12 (stereo unspecified)	-5.8	nt	nt	nt	nt	nt
COCCN(C(=O)CSc1nnc(-c2ccccc2F)n1N)c1c(N)n(Cc2ccccc2)c(=O)[nH]c1=O	-1.1	nt	nt	nt	nt	nt
COCCN=c1scc(-c2cccs2)n1/N=C/c1ccc(O)c(O)c1O	48.6*	-64.9	4.0	89.3*	64.9*	93.5*
CCc1cccc2c(C(=O)CN3C(=O)N(C)C4(CCCCC4)C3=O)c[nH]c12	-9.6	nt	nt	nt	nt	nt
O=C(CC1CCCC1)Nc1cc(S(=O)(=O)N2CCOCC2)ccc1O	-1.4	nt	nt	nt	nt	nt
O=C1C(Cc2ccccc2)Nc2ncnc(N3CCN(c4ccccc4)CC3)c2N1Cc1ccc(Cl)cc1 (stereo unspecified)	-4.7	nt	nt	nt	nt	nt
CCOCCCn1c(=NC(=O)c2cccs2)c(C#N)cc2c(=O)n3cccc(C)c3nc21	150.7*	1.8	nt	21.0	115.1*	141.6*
COc1ccc(C2=CC3=C(Br)C(=O)C(C)(OC(=O)c4cccs4)C(=O)C3=CO2)cc1 (stereo unspecified)	42.2*	nt	nt	nt	20.1	51.0*
COc1ccc(C(=O)C2CCCN(Cc3cccn3-c3ccc(Cl)cn3)C2)c(OC)c1 (stereo unspecified)	5.7	-23.1	0.0	18.6	nt	nt
SMILES	MCL1-BIM inh	Mcl1-Bid inh	Mcl-1 Bim block	Mcl1-Noxa inh	Bcl-xL conf	MCL1 BIM confirm
Cc1ccc(NC2=CC(=O)C(=O)c3ccccc32)c(C)c1	3.5	nt	nt	nt	nt	nt
Cc1nnc(NC(=O)c2cc(-c3ccco3)nc3ccccc23)s1	65.5*	nt	nt	nt	7.0	32.6
CCOC(=O)c1cc(C#N)c(SC(C)C(=O)NC2CCCCC2)nc1C (stereo unspecified)	3.3	nt	nt	nt	nt	nt
CC(/C=C1\SC(=S)N(NC(=O)c2ccccc2C)C1=O)=C\c1ccccc1	-1.7	-45.8	-1.0	18.1	nt	nt
CCCNC(=O)c1ccc2c(c1)nc(C)n2-c1cccc(Cl)c1	2.6	nt	nt	nt	nt	nt
CCC1OC2(C)OC(=N)C1(C#N)C(C#N)(C#N)C2c1ccccc1 (stereo unspecified)	54.7*	-33.1	-1.0	17.7	14.1	11.9
COc1ccccc1-n1nnnc1SCC(=O)Nc1ccc(C)c(N)c1	139.0*	nt	nt	nt	25.0	21.9
CCCCC1=CC2=C(c3ccco3)C(=O)C(C)(OC(=O)c3ccc(OC)cc3)C(=O)C2=CN1CCCCO (stereo unspecified)	89.3*	-83.2	nt	3.5	13.3	10.0
CCCCN(CC)CCCNC(=O)c1ccc(CS(=O)(=O)c2ccccc2C)o1	8.8	nt	nt	nt	nt	nt
Cc1cccc(NC(=O)N2CCN(Cc3ccc4c(c3)OCO4)CC2)c1C	-1.6	-31.8	-2.0	-4.9	nt	nt
COc1ccc(S(=O)(=O)/N=C2/NC(=O)/C(=C\c3ccco3)S2)cc1	55.3*	-26.1	-7.0	29.3	13.4	11.0
Cc1ccc(CNC(=O)COc2ccc(C)nc2[N+](=O)[O-])cc1	4.3	23.1	-14.0	7.0	nt	nt
CN1C(=O)c2ccc(N3CCCC3)cc2C1=O	62.7*	-5.9	1.0	-7.0	46.8*	55.0*
N#CC1=C(N)C(C#N)(C#N)C(c2cccnc2)C2CC(c3ccccc3)CC=C12 (stereo unspecified)	135.2*	-18.6	-3.0	7.1	10.7	14.0
Cn1nc(-c2ccccc2)cc1NS(=O)(=O)c1ccc(C#N)cc1	96.9*	2.9	nt	8.0	1.9	-0.7
COc1ccc(C(=O)N2CCn3c(C)ccc3C2C)cc1 (stereo unspecified)	49.2*	-88.4	-2.0	-1.0	12.3	10.8
CCOC(=O)C/C(C)=N/NC(=O)CNc1cccc(Cl)c1C	42.8*	-15.3	0.0	-9.8	1.2	1.7
O=S(=O)([N-]c1nc2ccccc2nc1-[n+]1ccc(-c2ccncc2)cc1)c1ccccc1	+	-19.4	2.0	21.0	150.5*	183.5*
Nc1nc(-c2ccco2)cs1	9.7	-46.7	-2.0	19.7	nt	nt
O=C1/C(=C/c2ccccc2)Nc2ccccc21	56.8*	-25.8	0.0	15.8	56.5*	81.8*
Cc1ccc(C2C(C(=O)c3cccs3)=C(O)C(=O)N2c2nnc(C)s2)cc1 (stereo unspecified)	86.3*	-13.5	-1.0	15.1	122.8*	142.7*
CCOC(=O)C1=C(CSc2nc3c(cc2C#N)CN(C)CC3)OC(N)=C(C#N)C1c1ccncc1 (stereo unspecified)	143.4*	-3.4	-2.0	12.1	107.9*	119.0*
Cn1ncc2c(NNC(=O)C3CCCCC3)ncnc21	0.3	-43.0	-4.0	-1.8	nt	nt
O=S(=O)(NCc1ccco1)c1cccc2cccnc12	153.6*	-13.3	10.0	13.2	19.7	29.3
Nc1cccc2c(=O)c3ccccc3[nH]c12	41.4*	nt	nt	nt	37.0*	25.2

Bioassay records deposited in PubChem by several laboratories.
